# Screening results deposited in PubChem by National Center for Advancing Translational Sciences (NCATS).
# IMPase cell inh: IMPase inhibition in cells; P97697; CHO-M1 cells, IP1 accumulation, HTRF TR-FRET ratio; inhibition (IP1 accumulation), % at 46.1 µM; 120,000 tested, under 10 active; AID 901; active = well fitted curve in the direction sought with a large enough effect in the signal ratio, not every such curve was filed as active; inconclusive = small, poorly fitted or top-dose-only effect, or a change in a side signal; inactive = no such curve, though single readings can be large or run the other way; the % refers to the signal ratio;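 also: cells stimulated with carbachol in lithium chloride buffer; higher means more IMPase inhibition seen as more IP1 and lower FRET ratio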
#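 CHO-M1, 2000 cells/well, cultured 16–30 h; cpd up to 46 uM; carbachol (50 uM solution, stimulation buffer w/ 50 mM LiCl, pH 7.4), 30 min 37C; IP-One TR-FRET, 10 min RT; Ex 320/Em 665, 620; Hill-fit AC50.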
# HttQ103 aggreg: inhibitors of mutant huntingtin aggregate formation in PC12 cells; Potency, µM (titrated, usually from 46.1 µM), usual class: inhibitors; 1.1% of 220,000 active; PC12 HttQ103-GFP aggregates, Acumen cytometry, 40 h; AID 1688; also: nearly all actives have a fitted effect of over 60% in size
#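 Read-out: GFP aggregate count by laser scanning cytometer (488 nm excitation, 500-530 nm emission, 1–25 µm objects >6 SD above background). Cells: PC12, inducible HTTex1-Q103-GFP, 100 nM tebufenozide; compounds titrated.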
# HTT ATP protect: protects HTT-Q103 PC12 cells, measured by ATP; PC12 HTT-Q103 induced, cytoprotection, ATP luminescence, 40 h; Potency, µM (series often up to 56.4 µM), usual class: activators; 0.14% of 230,000 active; also: nearly all actives have a fitted effect of over 45% in size
#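 Huntington model: PC12 line, ecdysone-inducible HTTQ103 exon1–GFP, tebufenozide 100 nM. Test articles in a dose series. Endpoint luminescence from cellular ATP.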
# HPGD inh: blocks human HPGD enzyme activity | AID 894 | purified HPGD, NADH fluorescence kinetic, PGE2 substrate | 4.3% of 150,000 active | P15428 | Potency, µM, usual class: inhibitors; active = well fitted inhibition curve with a large enough effect, not every such curve was filed as active; inconclusive = small, poorly fitted or top-dose-only effect, or another doubt; inactive = no such curve, though single readings can be large or run the other way
# Target sequence (P15428 whole entry, looked up): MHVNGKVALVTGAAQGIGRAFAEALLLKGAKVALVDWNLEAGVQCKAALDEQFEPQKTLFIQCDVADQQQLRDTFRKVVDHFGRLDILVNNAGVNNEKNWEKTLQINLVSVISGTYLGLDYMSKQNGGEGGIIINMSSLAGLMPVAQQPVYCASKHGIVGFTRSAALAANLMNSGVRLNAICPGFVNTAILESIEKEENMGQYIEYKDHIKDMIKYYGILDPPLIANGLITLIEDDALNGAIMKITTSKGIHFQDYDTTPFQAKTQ
#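 NADH formation kinetics: reaction with 30 uM PGE2 and 1 mM NAD+ (final), 20 nM enzyme, Tris-HCl pH 8 with Tween 20, after 15 min compound preincubation at room temperature. Fluorescence change, last versus first of five reads.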
# ALDH1A1 block: ALDH1A1 (human) enzyme inhibition | Purified ALDH1A1, NADH fluorescence, propionaldehyde substrate | AID 1030 | Potency, µM (top dose mostly 75.3 µM), hits mostly inhibitors | P00352 | 7.3% of 220,000 active; active = well fitted inhibition curve with a large enough effect, not every such curve was filed as active; inconclusive = small, poorly fitted or top-dose-only effect, or another doubt; inactive = no such curve, though single readings can be large or run the other way
# Target sequence (P00352 whole entry, looked up): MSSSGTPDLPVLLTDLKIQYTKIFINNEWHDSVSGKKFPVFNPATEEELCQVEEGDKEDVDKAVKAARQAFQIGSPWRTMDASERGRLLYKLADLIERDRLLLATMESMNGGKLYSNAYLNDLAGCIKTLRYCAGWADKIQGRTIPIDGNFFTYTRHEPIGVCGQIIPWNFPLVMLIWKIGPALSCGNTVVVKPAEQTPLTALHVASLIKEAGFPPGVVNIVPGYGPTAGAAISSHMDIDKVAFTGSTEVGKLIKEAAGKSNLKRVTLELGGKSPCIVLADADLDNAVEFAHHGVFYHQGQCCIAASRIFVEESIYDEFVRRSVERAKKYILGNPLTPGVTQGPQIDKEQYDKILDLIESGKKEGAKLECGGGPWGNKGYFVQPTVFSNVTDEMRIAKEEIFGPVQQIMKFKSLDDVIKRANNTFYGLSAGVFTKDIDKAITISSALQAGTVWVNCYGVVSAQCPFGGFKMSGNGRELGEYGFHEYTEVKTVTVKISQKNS
# IMPase Li inh: cell-permeable IMPase inhibitors with lithium potentiation; AID 1457; Potency, µM (doses to about 59.4 µM), most hits filed as inhibitors; CHO-M1 cells, IP1 TR-FRET (IP-One), carbachol + lithium; 0.35% of 210,000 active;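 also: IP1 builds up when IMPase is blocked and the TR-FRET signal falls; nearly all actives have a fitted effect of over 50% in size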
#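 Lithium-sensitised IP1 accumulation assay; M1-expressing CHO cells treated 30 min at 37C with compound. Competitive antibody detection by time-resolved FRET followed a 10 min room-temperature lysis step.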
# A number is an active result; n = inactive; u = inconclusive; x = no result given; [ ] = another dose, or the depositor's remark. Only some compounds are listed: those with a hit (about 9.4% of all), similar ones and a draw of the others. Unless noted, calls follow the shape of the dose curve; as a rule, active = well fitted curve in the direction sought with a large enough effect; inconclusive = small, poorly fitted or top-dose-only effect, or another doubt; inactive = no such curve, though single readings can be large; an effect the other way counts as inactive or inconclusive.
SMILES,IMPase cell inh,HttQ103 aggreg,HTT ATP protect,HPGD inh,ALDH1A1 block,IMPase Li inh
Cc1ccccc1NC(=O)c1cc(N)ccc1N1CCCCC1,n,n,n[10 µM],n,10µM,n
COc1ccc(S(=O)(=O)NN=C2CCCCC2)cc1,n,n,n,n,0.631µM,n
CCCn1nnc(NC(=O)/C=C/c2ccc(C(C)C)cc2)n1,x,n[9.22 µM],n[10 µM],x,14µM,x
NN1C(=O)/C(=C\c2ccco2)SC1=S,x,n[9.22 µM],n[10 µM],x,1.26µM,x
COc1ccc(CN2CCN(C(=O)C3CCC(CNS(=O)(=O)c4ccc(C)cc4)CC3)CC2)c(OC)c1OC (centres undefined),x,n,n,x,20µM,n
O=C(Nc1cc(S(=O)(=O)Nc2ccc(Cl)cc2)ccc1N1CCCCC1)c1ccc(F)cc1,n,n,n[10 µM],u,28µM,n
COc1cc(/C=C/C(C)=O)cc(OC)c1OC,n,u,n,n,n,n
O=C(c1cc2nc(-c3ccco3)cc(C(F)(F)F)n2n1)N1CCCc2ccccc21,n,n,n[10 µM],u,18µM,n
CCCCCCSC1=C(C#N)C(c2ccc(C)o2)CC(=O)N1 (centres undefined),n,n,n,32µM,7.9µM,n
CC(C)c1cccc(C(C)C)c1NC1=NS(=O)(=O)c2ccccc21,n,x,x,x,x,x
O=C(c1noc2c1CCc1ccccc1-2)N1CCCc2ccccc21,n,n,n,n,13µM,n
Cc1ccc(S(=O)(=O)c2nc(-c3ccc(Cl)cc3)oc2N2CCCCCC2)cc1,n,x,x,x,x,x
C=C1C=C(Br)C2(OCCCO2)[C@H]2OC12 (some centres undefined),x,x,u,x,n[13.5 µM],x
CO[C@H]1OC[C@@]2(C)[C@@H]3C4=C(CN2C(=O)OC(C)(C)C)[C@H](C)[C@H](CO)[C@H](CO)[C@H]4CC[C@H]13,x,x,n,n,n,n
FC(F)(F)c1cc(NC(=S)Nc2ccc3ccccc3c2)cc(C(F)(F)F)c1,x,x,u,n,n,n
Cc1ccc(-n2c(-c3cccc(C)c3)n[nH]c2=S)cc1,n,n,n,22µM,n,n
Cc1ccc(O)c(C(=O)c2cnn(-c3ccccc3)c2)c1,n,u,n,3.5µM,n,n
Cc1ccc(S(=O)(=O)n2nc(OC(=O)C3CCCCC3)cc2N)cc1,n,n,n,n,u,n
Cc1ccc(CN2CCCC(CO)(Cc3ccccc3C)C2)s1 (centres undefined),x,n[9.22 µM],n[10 µM],x,n,n
O=C(O)c1ccc(CSc2nnnn2C2CCCCC2)cc1,n,n,n[10 µM],n,17.8µM,n
CCOC(=O)C(C#N)C(c1cccnc1)c1c(C)[nH][nH]c1=O (centres undefined),n,n,n[10 µM],n,n,n
COC(=O)C1C2CC3c4[nH]c5cc(OC)ccc5c4CCN3CC2CC(OC)C1OC (centres undefined),x,n,n,x,x,x
O=C(CCc1ccccc1)NNC(=O)c1cccc(F)c1,x,n,u,x,n,n
COC(=O)CNC(=O)CCc1nnc(C2(c3ccc(Cl)cc3)CCC2)o1,x,n[9.22 µM],n[10 µM],x,8.9µM,n
COc1ccc(C(C)=O)cc1CSc1nc2cc(C(=O)O)ccc2c(=O)n1Cc1ccccc1,x,u,n[10 µM],u,20µM,n
SMILES,IMPase cell inh,HttQ103 aggreg,HTT ATP protect,HPGD inh,ALDH1A1 block,IMPase Li inh
COC(=O)c1c(NC(C)=O)sc(C)c1C,x,n,n,x,n,n
COc1cccc(C2CC(C(F)(F)F)n3ncc(C(=O)NCC4CCCO4)c3N2)c1 (centres undefined),n,n,n,14.1µM,n,n
CC(C)(C)c1ccc(OCCn2cc(C(=O)c3ccco3)c3ccccc32)cc1,n,x,x,x,x,x
Cc1ccc(C)c(C(=O)N(Cc2nc(-c3ccc(Cl)cc3)no2)C(C)C)c1,n,22µM,n,n,n,n
COc1ccc(C2/C=C\CN(C(=O)c3ccccc3)[C@H](Cc3ccccc3)C(=O)N2Cc2ccc(F)cc2)cc1 (some centres undefined),x,n[9.22 µM],n[10 µM],x,x,x
Oc1ccc(/C=N/n2cnn(Cc3ccccc3Cl)c2=S)c(O)c1,x,n,n[10 µM],20µM,20µM,n
COc1ccccc1CN1CCCC2(CCN(C(=O)c3cc(C(F)(F)F)cc(C(F)(F)F)c3)CC2)C1,x,x,u,n,n,n
COc1ccccc1-c1noc(-c2ccccc2C(=O)Nc2cccnc2)n1,n,n,n,n,u,n
CCOc1ccc(C2c3c(oc4ccccc4c3=O)C(=O)N2CCCN2CCOCC2)cc1 (centres undefined),n,n,n,n,6.3µM,n
Cc1cc(NC(=O)c2noc3c2CCc2ccccc2-3)no1,n,n,n,n,n,n
Cc1ccc(NC(=O)c2cc(N3C(=O)C=CC3=O)ccc2Cl)cc1C,n,n,n[10 µM],3.16µM,2.24µM,n
CCCC1=NN2C(=N)/C(=C\c3ccc(SCc4ccco4)o3)C(=O)N=C2S1,n,n[1.84 µM],n,22µM,22µM,n
C/C=C1/C(=O)C[C@@H]2[C@H]3CCC4=CC(=O)CC[C@]4(C)[C@@H]3CC[C@]12C,x,x,n,x,n,n
N#C/C(=C\c1c[nH]c2ccccc12)c1nnc2n1CCCCC2,n,u,n[10 µM],13µM,n,n
O=P(O)(O)OC[C@H]1O[C@](O)(COP(=O)(O)O)[C@@H](O)[C@@H]1O,x,n,u,x,x,x
O=C1CNCCCN2CCN(CCCNCC(=O)Nc3ccc(cc3)S(=O)(=O)c3ccc(cc3)NC(=O)CNCCCN3CCN(CCCNCC(=O)Nc4ccc(cc4)S(=O)(=O)c4ccc(cc4)N1)CC3)CC2,x,x,n[10 µM],x,x,x
Cc1ccc(C(=O)c2cc3c(cc2[N+](=O)[O-])OCCO3)cc1,x,u,n[10 µM],x,u,n
Clc1ccccc1CN1CCN(/N=C/C=C\c2ccco2)CC1,x,n,n,x,3.2µM,n
Cc1cccc(C)c1OCc1n[nH]c(=S)o1,n,n,n[1.9 µM],n,8.9µM,n
O=C(COc1c(Br)cc(Br)c2cccnc12)N1CCc2ccccc2C1,n,u,n,18µM,11µM,u
CSc1nc(C)cc(Nc2ccc(O)c(CN3CCCCC3)c2)n1,x,x,n[10 µM],n,n[13.5 µM],n
O=C(O)c1ccccc1NC(=O)N1c2ccccc2Sc2ccccc21,n,x,x,x,x,x
COc1coc(/C=C/C(=O)O)cc1=O,x,n,x,n,n,n
Cc1ccc2c(c1)/C(=N/N1C(=O)c3ccccc3C1=O)C(=O)N2,x,n,x,n,n,n
CCCC(=O)c1ccc(N2CCCC2)c(F)c1,n,n,n[10 µM],22.4µM,u,n
CC(=O)Nc1ccc(S(=O)(=O)Nc2nc3ccccc3s2)cc1,n,n,n,n,n,n
Cc1ccccc1-c1cc(NCc2ccccc2)ncn1,x,x,n,x,n,n
COC(=O)c1ccc(-n2nnnc2SCC(=O)Nc2ccccc2C(=O)OC)cc1,n,n,n[10 µM],n,n,n
Cn1cccc1/C=C1\CCc2ccccc2C1=O,x,n,n,x,n,n
